Measured values reported in PubChem BioAssay AID590 (National Center for Advancing Translational Sciences (NCATS), 2007).
Out of some 59,000 compounds screened, about 6,500 (11%) were called active. Not shown: some 15% with an inconclusive outcome. No stated cut-off is given here; in the data, active means max dye-equivalent concentration above about 10 nM; inconclusive means mostly about 1.1 nM to 9.6 nM; inactive means weaker than that. The sample as a whole holds a higher share of actives than the screen did.

Test: qHTS Assay for Spectroscopic Profiling in A350 Spectral Region
Settings: Compound autofluorescence, 340/450 nm, Alexa 350 dye-equivalents; stronger effect = higher value
In the case of CCCCC(=O)N1CC2(C)CN(C(=O)CCCC)CC(C)(C1)C2=O, the max dye-equivalent concentration is reported as “inactive”. For O=C(c1ccc2c(c1)N(Cc1ccc(F)cc1)C(=O)CS2)N1CCOCC1, the max dye-equivalent concentration was “inactive”. In the case of CCCOC(=O)C1=C(C)NC2=C(C(=O)C(C(=O)OC)C(C)C2)C1c1ccc(N(C)C)cc1 (stereo unspecified), the max dye-equivalent concentration is reported as 22 nM (active). With O=C(Oc1cccnc1)c1cc2ccccc2oc1=O the max dye-equivalent concentration was 96 nM (active). In the case of Cc1ccc2nc(S(=O)(=O)O)[nH]c2c1, the max dye-equivalent concentration is reported as “inactive”. For Cc1nnc(SCC(N)=O)n1CC1CCCO1 (stereo unspecified), the max dye-equivalent concentration was “inactive”. In the case of O=C(c1ccccc1)c1cccn1CC(=O)N1CCN(c2ccc(F)cc2)CC1, the max dye-equivalent concentration is reported as “inactive”. For Cc1cc(Cl)c(S(=O)(=O)Nc2ccc3c(c2)OCCO3)cc1OCC(N)=O, the max dye-equivalent concentration was “inactive”. For COCCn1c(=O)c(-c2ccc(OC)cc2)nc2cnc(Oc3cccc(Cl)c3)nc21, the max dye-equivalent concentration was 13 nM (active). In the case of Cc1cc(C)c2c(n1)nn1c(N3CCOCC3)cc(C)nc21, the max dye-equivalent concentration is reported as 7500 nM (active). For COc1cccc(-c2nc(S(=O)(=O)c3ccccc3)c(N3CCOCC3)o2)c1, the max dye-equivalent concentration was “inactive”. For Cc1ccccc1CSc1nnc(-c2ccccn2)n1N, the max dye-equivalent concentration was “inactive”. In the case of Cc1cccc2cc(C#N)c(N3CCCC3)nc12, the max dye-equivalent concentration is reported as 37 nM (active). With Cc1nnc(N(Cc2ccco2)C(=O)c2ccno2)s1 the max dye-equivalent concentration was “inactive”. For Cc1ccc(-n2c(SCC(=O)Nc3ccc4c(c3)OCO4)nnc2-c2ccoc2C)cc1, the max dye-equivalent concentration was “inactive”. For O=C(CCOc1ccccc1)NCc1ccccc1, the max dye-equivalent concentration was “inactive”. With CC(C)c1nnc(NC(=O)C2CCCN2S(=O)(=O)c2ccc(Cl)cc2)s1 (stereo unspecified) the max dye-equivalent concentration was “inactive”. With Cn1c(C(=O)NCCN2CCc3ccccc3C2)cc2c(=O)[nH]c3ccccc3c21 the max dye-equivalent concentration was “inactive”. With CCN(CC)CCCNC(=O)c1cc(-c2cccc(Cl)c2)on1 the max dye-equivalent concentration was “inactive”. In the case of CCOC(=O)c1cnc(SCC(=O)NCc2ccco2)nc1N, the max dye-equivalent concentration is reported as “inactive”. In the case of O=C(CC(NS(=O)(=O)c1ccc(Cl)cc1)c1ccco1)NC1CCCC1 (stereo unspecified), the max dye-equivalent concentration is reported as “inactive”. With CCOc1c(N2CCCCC2)c(=O)c1=O the max dye-equivalent concentration was “inactive”. For Cc1noc(C)c1COC(=O)Cn1c(C)nc2ccccc21, the max dye-equivalent concentration was “inactive”. With Cn1nnc2cc(C(=O)NCCC3=CCCCC3)ccc21 the max dye-equivalent concentration was “inactive”. In the case of CCOC(=O)c1c(N)c(C#N)nn1-c1ccccc1C(=O)OC, the max dye-equivalent concentration is reported as “inactive”. For O=C(O)C1CC(=O)N(Cc2cccnc2)C1 (stereo unspecified), the max dye-equivalent concentration was “inactive”. For O=C(NC1CC2CCCC(C1)N2C(=O)N1CCCCC1)C1CCCCC1 (stereo unspecified), the max dye-equivalent concentration was “inactive”. In the case of O=C(O)[C@@H](S)[C@H](S)C(=O)O, the max dye-equivalent concentration is reported as “inactive”. With CCCC(=O)N1c2ccc(-c3csc(N)n3)cc2CC1C (stereo unspecified) the max dye-equivalent concentration was “inactive”. In the case of COc1ccc(OC)c(C(c2nnnn2C(C)(C)C)N2CCc3ccccc3C2)c1 (stereo unspecified), the max dye-equivalent concentration is reported as “inactive”. In the case of CC[C@]1(O)CC2CN(CCc3c([nH]c4ccccc34)[C@@](C(=O)OC)(c3cc4c(cc3OC)N(C=O)[C@H]3[C@@](O)(C(=O)OC)[C@H](OC(C)=O)[C@]5(CC)C=CCN6CC[C@]43[C@@H]65)C2)C1 (stereo partly specified), the max dye-equivalent concentration is reported as “inactive”.
